Values without a mark were called inactive. Active and inactive are the calls of the source.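 Rule for the calls, unless noted: active = mean inhibition above 46.5%, the solvent-only control mean plus 3 SD; inactive = the rest.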

Test [1] concerns transactivating tegument protein VP16 (Human herpesvirus 1). In words: compounds suppressing VP16-driven luciferase signal – cell-based, luminescence, single concentration, counter-screen for SRC2 inhibitor project (AID 652007; in the data active = inhibition above about 36%). The following applies: cell-based VP16 transactivation luciferase reporter, at 8.9 µM, stronger effect = higher value.
Test [2] has as its target Nuclear receptor coactivator 2 (Homo sapiens) (UniProt Q15596). In words: inhibition of GAL4-SRC2 driven luciferase expression – cell-based, luminescence, HEK293, triplicate, confirmation (AID 652008).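 Note: 0% = DMSO-treated cells and 100% = Gossypol at 36 µM.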 The following applies: HEK293 GAL4-SRC2 luciferase reporter, at 8.9 µM, stronger effect = higher value. Background: Reporter assays use an easily measured gene product as a stand-in for the process of interest.

Nuclear receptor coactivator 2 (Homo sapiens), sequence (Q15596 whole entry, looked up, the tested form may be a part): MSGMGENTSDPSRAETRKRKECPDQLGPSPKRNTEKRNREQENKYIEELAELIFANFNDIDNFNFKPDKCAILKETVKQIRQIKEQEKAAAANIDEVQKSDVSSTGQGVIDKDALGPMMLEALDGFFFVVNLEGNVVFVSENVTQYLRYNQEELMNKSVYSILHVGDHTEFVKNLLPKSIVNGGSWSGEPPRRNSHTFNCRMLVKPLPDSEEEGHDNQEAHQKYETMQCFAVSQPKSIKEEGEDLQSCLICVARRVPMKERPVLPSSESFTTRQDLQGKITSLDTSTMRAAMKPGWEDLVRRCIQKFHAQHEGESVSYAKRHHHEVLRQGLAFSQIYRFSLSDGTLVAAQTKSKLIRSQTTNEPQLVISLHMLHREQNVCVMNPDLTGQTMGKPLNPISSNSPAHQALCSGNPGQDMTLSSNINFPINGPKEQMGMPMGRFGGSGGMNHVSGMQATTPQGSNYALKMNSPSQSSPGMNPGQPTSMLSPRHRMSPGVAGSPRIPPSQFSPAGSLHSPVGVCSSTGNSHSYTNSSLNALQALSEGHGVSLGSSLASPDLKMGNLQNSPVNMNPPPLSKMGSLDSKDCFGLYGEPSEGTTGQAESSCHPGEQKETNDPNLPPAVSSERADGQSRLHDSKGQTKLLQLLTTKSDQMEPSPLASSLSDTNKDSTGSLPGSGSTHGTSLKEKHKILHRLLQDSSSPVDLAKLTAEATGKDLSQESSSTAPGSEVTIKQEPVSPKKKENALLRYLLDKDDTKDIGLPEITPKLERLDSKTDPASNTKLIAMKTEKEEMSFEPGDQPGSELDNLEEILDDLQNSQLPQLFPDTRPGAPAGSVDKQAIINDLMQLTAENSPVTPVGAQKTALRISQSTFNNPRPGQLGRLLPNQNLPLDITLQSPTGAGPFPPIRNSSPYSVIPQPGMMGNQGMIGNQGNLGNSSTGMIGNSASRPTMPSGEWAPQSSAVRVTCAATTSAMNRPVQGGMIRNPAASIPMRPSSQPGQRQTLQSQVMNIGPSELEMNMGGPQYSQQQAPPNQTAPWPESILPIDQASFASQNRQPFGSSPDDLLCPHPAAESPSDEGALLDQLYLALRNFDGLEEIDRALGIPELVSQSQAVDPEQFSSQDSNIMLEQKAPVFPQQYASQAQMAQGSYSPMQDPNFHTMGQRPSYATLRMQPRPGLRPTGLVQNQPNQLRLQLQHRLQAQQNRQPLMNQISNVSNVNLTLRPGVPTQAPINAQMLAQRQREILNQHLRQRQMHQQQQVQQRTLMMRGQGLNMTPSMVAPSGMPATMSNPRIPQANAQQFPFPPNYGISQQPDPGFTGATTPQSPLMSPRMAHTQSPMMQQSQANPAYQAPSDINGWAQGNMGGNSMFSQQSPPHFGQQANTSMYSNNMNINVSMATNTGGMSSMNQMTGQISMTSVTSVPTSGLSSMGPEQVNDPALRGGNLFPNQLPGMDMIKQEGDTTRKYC

`O=C(N=C1SC2CS(=O)(=O)CC2N1Cc1ccccc1)C1CCCO1` (configuration not stated): the inhibition in test [1] is -0.59%; in test [2], -2.87%.
For `CCCCCCC(=O)N(O)C1CC(=O)N(c2ccc(C)cc2)C1=O` (configuration not stated) the same measures were 9.6% and 39.9%.
On the same counts, the results for `Cc1cc(=O)oc2cc(OC(C)C(=O)NCCc3ccc(S(N)(=O)=O)cc3)ccc12` (configuration not stated) are -19.6% and -12.7%.
On the same counts, the results for `COc1ccc(C(=O)Nc2nc3ccccc3[nH]2)cc1` are -57.5% and 13.5%.
Turning to `CCc1sc(NC(=O)CN2CCOCC2)nc1-c1ccccc1`, the inhibition in test [1] was -0.48%; in test [2] it was -0.93%.
For the molecule `CC(C)C[C@H]1CN(CCCC[C@H]2CNC(=O)C(=O)N2CCc2ccccc2)C(=O)C(=O)N1CCC1CCCCC1`, the figures for the inhibition in test [1] and in test [2] were 10.7% and -17.3%, respectively.
For `Cc1[nH]nc(-c2cccnc2)c1N=NN(C)C` the same measures were 10.9% and 41.1%.
On the same counts, the results for `Fc1ccc(-c2nnc(NC3=NCCCCC3)o2)cc1` are -10.8% and 31.4%.
Turning to `Cc1sc(NC(=O)CSc2nnnn2C(C)C)c(C#N)c1C`, the inhibition was 2.68% in test [1] and -4.47% in test [2].
For `Cn1nnnc1Sc1ncnc2scc(-c3cccc(S(C)(=O)=O)c3)c12` the same measures were 21.7% and 2.26%.
On the same counts, the results for `CCOC(=O)C1CCN(S(=O)(=O)c2ccc(NC(=O)OC)cc2)CC1` are -1.65% and -1.21%.
For `C=C1C(=O)[C@@]23[C@H](O)C[C@@H]4C(C)(C)CC[C@H](O)[C@]4(C)[C@@H]2C[C@H](O)[C@@H]1[C@H]3O` the same measures were 4.46% and 54% (active).
As to `CCn1nc(NC(=O)C(C)C)c2cc3cccc(C)c3nc21`, the inhibition was 3.87% in test [1] and 15.9% in test [2].
On the same counts, the results for `COC(=O)c1cnn(-c2ccc(Cl)cc2)c1/C=N/NC(N)=S` are 22% and 34.7%.
On the same counts, the results for `COc1cc(C(=O)NCc2ccncc2)cc(Br)c1OCc1ccccc1` are 0.29% and 36.2%.
With `COCCn1c(-c2ccc(Br)cc2)csc1=Nc1cccnc1`, the results for the inhibition in test [1] and in test [2] were 10.4% and 20.4%, respectively.
With `O=C(NC1CC1)c1ccc(-c2nc3ccccc3s2)s1`, the inhibition in test [1] was -51.1%; in test [2], 16.9%.
Regarding `COc1ccc(C(=O)c2ccc(CC(=O)O)s2)cc1`, the inhibition was 29.4% in test [1] and 43.1% in test [2].
On the same counts, the results for `O=C(O)CCSc1nc2ccccc2s1` are 40.8% (active) and 58.5% (active).
On to `C(=N\Nc1nc2ccccc2s1)/c1ccccn1`, for which the inhibition in test [1] was 49.5% (active); in test [2], 52.3% (active).
On the same counts, the results for `Cc1cccc(N(Cc2cc(=O)[nH]c3ccccc23)C(=O)CCl)c1` are 42.4% (active) and 83% (active).
On the same counts, the results for `COc1cccc(-c2nc(-c3ccccn3)no2)c1` are -20.4% and 24.9%.
On the same counts, the results for `O=C(COC(=O)c1cccc(F)c1)Nc1cccc(S(=O)(=O)N2CCCCC2)c1` are 1.01% and 2.48%.
Turning to `O=C(CN1CCN(CC(=O)Nc2ccccc2Cc2ccccc2)CC1)Nc1ccccc1Cl`, the inhibition is 11.3% in test [1] and 4.85% in test [2].
With `COc1ccc2nc(Sc3c([N+](=O)[O-])nc(C)n3Cc3ccccc3)[nH]c2c1`, the inhibition in test [1] is 13.1%; in test [2] it was 37.8%.
For `COc1ccc(NC(=O)C2(C)Cc3c(-c4cccc(NC(C)=O)c4)ccnc3O2)cc1` (configuration not stated) the same measures were -10.6% and 1.6%.
On the same counts, the results for `C=CCc1cccc2cc(C(=O)Nc3ccc(CC(=O)O)cc3)c(=O)oc12` are 12% and 25.6%.
Regarding `COc1cc2[nH]c(=O)n(CCCCCC(=O)NCCCN3CCCC3=O)c(=O)c2cc1OC`, the inhibition was 7.78% in test [1] and -9.47% in test [2].
For `CCCC(CCC)C(=O)Nc1ccc2c(c1)N(C(=O)CN1CCN(C)CC1)c1ccccc1CC2` the same measures were -0.11% and -4.28%.
With `CC(C)CCSc1nc(N)c(C#N)cc1C#N`, the inhibition was -75.7% in test [1] and 17.8% in test [2].
In the case of `CC(C)=CCC[C@@]1(C(=O)O)[C@H]2CC=C(CO)[C@@H]1CC/C(C)=C/CC/C(C)=C/C2`, the inhibition in test [1] is 14.6%; in test [2], 17.2%.
In the case of `O=C(COC(=O)c1ccc(Br)o1)NCC(=O)Nc1ccc(F)cc1`, the results for the inhibition in test [1] and in test [2] were -21% and -15.8%, respectively.
Regarding `CCOc1ccc(NC(=O)c2ccccn2)cc1`, the figures for the inhibition in test [1] and in test [2] were -15.2% and 25.7%, respectively.
For `Cc1ccc(C)c(S(=O)(=O)N2CCN(C(=O)C3CCN(c4ncnc5sc(C)c(C)c45)CC3)CC2)c1` the same measures were 15.6% and 38.6%.
`COc1ccc(C(=O)C(CN2CCOCC2)c2ccccc2)cc1F` (configuration not stated): the inhibition is -1.66% in test [1] and 13.4% in test [2].
On the same counts, the results for `CC(=O)O[C@@H]1C[C@H]2C(C)(C)C(=O)C=C[C@]2(C)[C@H]2CC[C@@]3(C)[C@H](c4ccoc4)OC(=O)[C@H]4O[C@]43[C@@]21C` are 35.9% (active) and 27%.

Usually inhibition stands for the drop in the measured response relative to a control, in per cent.
